{
  "source": "PubChem BioAssay (NCI)",
  "note": "About 79,000 compounds went through this panel and 15% of them were active in at least one assay; those are over-represented in the sample as a whole. A number with no mark means an inactive call. Cut-off read from the data, not from the text of the source: active = growth inhibition above about 70%; inactive = the rest.",
  "data": [
    {"assay": "NCI Yeast Anticancer Drug Screen. Data for the CLN2oe strain (AID 163);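 note: 0% = growth of vehicle-only control cultures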", "settings": "S. cerevisiae CLN2oe strain, at 1.2 µM, stronger effect = higher value", "in_short": "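Values reflect how much compound exposure reduced yeast growth, referenced to vehicle-exposed cells. Assay organism is a strain with a defined genetic change affecting cell-cycle control.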", "units": {"growth inhibition": "%"}, "values": [
      {"smiles": "CN(C)c1ccc(C2CC(C)(O)Oc3cc4c(cc32)OCO4)cc1", "note": "(stereo unspecified)", "growth inhibition": -5},
      {"smiles": "O=P(NC1CCCCC1)(OCc1ccccc1)OCc1ccccc1", "growth inhibition": 7},
      {"smiles": "COc1oc(C(=O)NC2CCCCC2)c(-c2ccc(Cl)cc2)c1S(=O)(=O)c1ccccc1", "growth inhibition": -1},
      {"smiles": "C[Si](C)(C)/C=C/CCNC(C#N)c1ccccc1", "note": "(stereo unspecified)", "growth inhibition": 3},
      {"smiles": "CCOc1ccc(NC(=O)C2=C(C)NC(C)=C(C(=O)Nc3ccc(OCC)cc3)C2c2cccc([N+](=O)[O-])c2)cc1", "growth inhibition": 0},
      {"smiles": "CN(C)CCOC1(Cc2ccc(F)cc2)CCC(C(C)(C)C)CC1", "note": "(stereo unspecified)", "growth inhibition": -5},
      {"smiles": "CC1(C)CC(=O)C(/C=N/c2nc(-c3ccccc3)cs2)=C(O)C1", "growth inhibition": -4},
      {"smiles": "CC(=O)Nc1ccc2c(c1)Cc1cc(N=C3C=CC(=O)O3)ccc1-2", "growth inhibition": 6},
      {"smiles": "O=C1C=C(Cl)C(=O)C(c2ccc(Cl)cc2)=C1", "growth inhibition": 31},
      {"smiles": "CCCCCCCCCCCC(O)S(=O)(=O)O", "note": "(stereo unspecified)", "growth inhibition": -2},
      {"smiles": "CC(C)OC(=O)c1ccc(CCc2cc(O)c(Br)cc2O)cc1", "growth inhibition": -5},
      {"smiles": "CCc1cc(O)c(Cl)c(C)c1Cl", "growth inhibition": 18},
      {"smiles": "C(=Nc1ccc(-c2cc(-c3ccccc3)nc3ccc4ccccc4c23)cc1)c1ccccc1", "growth inhibition": 29},
      {"smiles": "CSc1nc(C)c(CCOC(C)=O)c(N=P(c2ccccc2)(c2ccccc2)c2ccccc2)n1", "growth inhibition": 18},
      {"smiles": "CS(=O)(=O)SCc1ccc([N+](=O)[O-])cc1", "growth inhibition": -2},
      {"smiles": "COC1=C(OC)C(=O)C(Sc2ccc3ccccc3c2)=CC1=O", "growth inhibition": 5}
    ]}
  ]
}
